40 compounds from PubChem BioAssay can be followed below.

Calls of active or inactive are those of the source.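 Rule for the calls: active = inhibition at or above 50% relative to wild type and mutant plate controls; inactive = inhibition below 50%.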

This assay in a line: inhibitors of Chlamydomonas gravitaxis, primary screen, whole organism, Chlamydomonas reinhardtii, WT vs cilia-less mutant, absorbance, 96-well (AID 463189).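 Note: 0% = wild type cc124 cells in DMSO and 100% = ciliumless bld1 mutant cells.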 The conditions noted are these: OD600 absorbance, 2 days, at 10 µM, hits give high values.
With `CCC(=O)N1CCN(C(=O)c2ccccc2)CC1`, the inhibition was 0.644% (inactive).

As to `NCCNC(=O)c1ncsc1-c1cccc(F)c1`, the inhibition is 0.32% (inactive).

Consider `NC(N)=NCCC[C@H](N)C(=O)O`, for which the inhibition is -8.92% (inactive).

In the case of `O=C1Nc2ccc(I)cc2/C1=C/c1cc(Br)c(O)c(Br)c1`, the inhibition was -6.77% (inactive).

Consider `O=C(OCCN1CCCCC1)c1c[nH]c2ccccc12`, for which the inhibition is 5.42% (inactive).

As for `NCCCCCC(=O)O`, the inhibition is 3.27% (inactive).

With `COc1ccc2c(c1)c(CC(=O)O)c(C)n2Cc1ccc(F)cc1`, the inhibition was 4.4% (inactive).

For the compound `COC(=O)[C@@H](N)Cc1ccc(O)c(O)c1`, the inhibition is -3.44% (inactive).

In the case of `Cc1ccc2c(c1)C(N1CCN(C)CC1)=Nc1cccnc1N2`, the inhibition was 7.3% (inactive).

Take `CCN(CC)C(=S)SSC(=S)N(CC)CC`: the inhibition is 12.2% (inactive).

Regarding `CCCCNc1c(C(=O)OCC)c(C)nc2c1cnn2CC`, the inhibition was 8.88% (inactive).

Turning to `Cc1ccc(/C(=C\CN2CCCC2)c2ccccn2)cc1`, the inhibition was 11.6% (inactive).

`CCCn1cnc2c1c(=O)n(CCCCC(C)=O)c(=O)n2C`: the inhibition is 3.15% (inactive).

`NNCCc1ccccc1`: the inhibition was 3.74% (inactive).

Consider `O=C(O)C1CCCN(CCC=C(c2ccccc2)c2ccccc2)C1` (stereo not given), for which the inhibition is 11.4% (inactive).

Regarding `N=C(N)c1ccccc1`, the inhibition is 7.5% (inactive).

With `COc1cc2c(cc1OC)[C@@H](c1ccccc1)CN(C)CC2`, the inhibition is 8.36% (inactive).

For `O=c1onc2cnc3ccccc3n12`, the inhibition is 3.46% (inactive).

For the compound `Clc1ccc(C(c2ccccc2Cl)C(Cl)Cl)cc1` (stereo not given), the inhibition is 11.1% (inactive).

Regarding `C[N+](C)(C)CCC(=O)c1cccc2ccccc12`, the inhibition was 7.13% (inactive).

As to `Nc1c(S(=O)(=O)O)cc(Nc2ccc(Nc3nc(Cl)nc(Nc4ccc(S(=O)(=O)O)cc4)n3)c(S(=O)(=O)O)c2)c2c1C(=O)c1ccccc1C2=O`, the inhibition is 8.09% (inactive).

As for `Cc1ccccc1CNc1ncnc2c1ncn2C1OC(CO)C(O)C1O` (stereo not given), the inhibition is -2.9% (inactive).

In the case of `O=C(O)CCCCCC[C@H]1C(=O)NC(=O)N1CC[C@@H](O)C1CCCCC1`, the inhibition was -0.469% (inactive).

Turning to `CC(C)(C)c1cc(/C=C(\C#N)C(N)=S)cc(C(C)(C)C)c1O`, the inhibition is 35.4% (inactive).

On to `CCN1CCC[C@H]1CNC(=O)c1cc(S(N)(=O)=O)ccc1OC`, for which the inhibition is 3.94% (inactive).

Turning to `O=C(CCCN1CCC(O)(c2cccc(C(F)(F)F)c2)CC1)c1ccc(F)cc1`, the inhibition is 40.6% (inactive).

For `CC(C)(C)NCC(O)COc1cccc2[nH]c(=O)[nH]c12` (stereo not given), the inhibition was 3.61% (inactive).

In the case of `CCCCCC[C@@H]([C@@H](C)O)n1cnc2c(N)ncnc21`, the inhibition was -0.492% (inactive).

Regarding `CC(=O)OCC1=C(C(=O)O)N2C(=O)[C@@H](NC(=O)CSc3ccncc3)[C@H]2SC1`, the inhibition was 6.67% (inactive).

For `CCOC(=O)Nc1ccc(NCc2ccc(F)cc2)nc1N`, the inhibition is 3.93% (inactive).

On to `CN1CCc2cccc3c2C1Cc1ccc(O)c(O)c1-3` (stereo not given), for which the inhibition was -7.51% (inactive).

On to `NC(N)=NC(N)=Nc1ccccc1`, for which the inhibition is 4.74% (inactive).

As to `COC1=C(OC)C(=O)c2ccccc2C1=O`, the inhibition was 159% (active).

With `COc1cccc(-c2cc(=O)c3ccccc3o2)c1N`, the inhibition is 0.351% (inactive).

For `OCC1NCC(O)C(O)C1O` (stereo not given), the inhibition was -0.461% (inactive).

With `Cc1nc(N=Nc2ccc(S(=O)(=O)O)cc2S(=O)(=O)O)c(COP(=O)(O)O)c(C=O)c1O`, the inhibition was 2.65% (inactive).

Take `CN(Cc1cnc2nc(N)nc(N)c2n1)c1ccc(C(=O)N[C@@H](CCC(=O)O)C(=O)O)cc1`: the inhibition is -2.7% (inactive).

Take `NCC(O)(CS(=O)(=O)O)c1ccc(Cl)cc1` (stereo not given): the inhibition is 30.8% (inactive).

For `N=C(N)c1ccc(N)cc1`, the inhibition is 28.5% (inactive).

In the case of `CC(C)COC(=O)OCN1C(=O)CN(CCN2CC(=O)N(COC(=O)OCC(C)C)C(=O)C2)CC1=O`, the inhibition was 5.88% (inactive).
